Activity calls are given as the source filed them. How the source made its calls: active means hit-call score of the fitted dose curve at least 0.9, where 1 is the maximum; inactive means score below 0.9.
What was measured:
Details in all cases: mRNA level, 48 h; actives raise or lower the signal
[1] = read-out: Paternally Expressed 10 (PEG10), PEG10 (gene 23089); test: LTEA_HepaRG_PEG10: Life Technologies and Expression Analysis (LTEA) Assay for Paternally Expressed 10 (PEG10) using HepaRG (AID 2283520)
Procedure, shortened: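 PEG10 transcript measured by Fluidigm qRT-PCR, normalized to three housekeeping genes, in HepaRG cells treated 48 h (highest 100 uM, half-log steps, 0.5% DMSO vehicle). Cells plated 48 h before switching to serum-free induction medium.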

[2] = read-out: Protein phosphatase 2A (PPP2R4), PTPA (gene 5524); test: LTEA_HepaRG_PPP2R4: Life Technologies and Expression Analysis (LTEA) Assay for Protein phosphatase 2A (PPP2R4) using HepaRG (AID 2283522)
Procedure, shortened: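 Expression was quantified by Fluidigm qRT-PCR normalised to three housekeeping genes after 48 h treatment. Human HepaRG cells received an 8-point series from 100 µM downward by half-logs, in duplicate with 0.5% DMSO vehicle and 1 mM phenobarbital as induction control.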

[3] = read-out: Phosphatase and tensin (PTEN), PTEN (gene 5728); test: LTEA_HepaRG_PTEN: Life Technologies and Expression Analysis (LTEA) Assay for Phosphatase and tensin (PTEN) using HepaRG (AID 2283523)
Procedure, shortened: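 Expression of PTEN is quantified in the human liver line HepaRG following two days of dosing (top concentration 100 uM, half-log dilutions, 0.5% DMSO). Values derive from bidirectional curve fitting relative to DMSO controls.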

[4] = read-out: solute carrier (SLC22A1), SLC22A1 (gene 6580); test: LTEA_HepaRG_SLC22A1: Life Technologies and Expression Analysis (LTEA) Assay for solute carrier (SLC22A1) using HepaRG (AID 2283524)
Procedure, shortened: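 Transcript induction or suppression of SLC22A1 in human HepaRG cultures is scored after 48 h chemical treatment, with DMSO (0.5%) as baseline for bidirectional fitting. Concentrations span eight half-log points topping at 100 uM.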

[5] = read-out: Pyruvate Dehydrogenase Kinase 4 (PDK4), PDK4 (gene 5166); test: LTEA_HepaRG_PDK4: Life Technologies and Expression Analysis (LTEA) Assay for Pyruvate Dehydrogenase Kinase 4 (PDK4) using HepaRG (AID 2283525)
Procedure, shortened: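 Eight-point, half-log concentration series (max 100 uM, 0.5% DMSO) applied to differentiated HepaRG cells for 48 h in duplicate. Endpoint: PDK4 mRNA induction or repression by qRT-PCR against DMSO baseline.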

[6] = read-out: NAD(P)H dehydrogenase [quinone] 1 (NQO1), NQO1 (gene 1728); test: LTEA_HepaRG_NQO1: Life Technologies and Expression Analysis (LTEA) Assay for NAD(P)H dehydrogenase [quinone] 1 (NQO1) using HepaRG (AID 2283526)
Procedure, shortened: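 NQO1 transcript induction or loss measured by TaqMan qRT-PCR, referenced to three housekeeping genes and fitted bidirectionally against 0.5% DMSO. HepaRG cultures exposed 48 h, duplicate, eight-point half-log series, top 100 uM.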

[7] = read-out: Nuclear factor erythroid 2-related factor 2 (Homo sapiens) (UniProt Q16236); test: LTEA_HepaRG_NFE2L2: Life Technologies and Expression Analysis (LTEA) Assay for Nuclear factor erythroid 2-related factor 2 (NFE2L2) Transcription Factor using HepaRG (AID 2283527)
Procedure, shortened: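 Human liver HepaRG line treated in duplicate for 48 h with an eight-point series topping at 100 uM. Gene expression of NFE2L2 by qRT-PCR, bidirectionally fitted against the vehicle control.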

[8] = read-out: succinate dehydrogenase complex iron sulfur subunit B (SDHB), SDHB (gene 6390); test: LTEA_HepaRG_SDHB: Life Technologies and Expression Analysis (LTEA) Assay for succinate dehydrogenase complex iron sulfur subunit B (SDHB) using HepaRG (AID 2283528)
Procedure, shortened: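 SDHB transcript level read by TaqMan qRT-PCR, housekeeping-normalised (ACTB, GAPDH, POLR2A), after 48 h chemical treatment of plated HepaRG cells; eight concentrations top 100 uM, half-log steps, 0.5% DMSO, duplicates; fitted both directions against DMSO.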

[9] = read-out: Signal transducer and activator of transcription 3 (Homo sapiens) (UniProt P40763); test: LTEA_HepaRG_STAT3: Life Technologies and Expression Analysis (LTEA) Assay for Signal transducer and activator of transcription (STAT3) using HepaRG (AID 2283529)
Procedure, shortened: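 In this transcriptional endpoint, HepaRG cultures receive test chemicals at up to 100 uM for 48 h, tested in duplicate. STAT3 mRNA is normalized to ACTB, GAPDH and POLR2A.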

[10] = read-out: solute carrier (SLCO1B1), SLCO1B1 (gene 10599); test: LTEA_HepaRG_SLCO1B1: Life Technologies and Expression Analysis (LTEA) Assay for solute carrier (SLCO1B1) using HepaRG (AID 2283530)
Procedure, shortened: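 Differentiated human HepaRG cells, plated 48 h, switched to serum-free induction medium and exposed in duplicate for 48 h to 8 half-log concentrations (top 100 uM) in 0.5% DMSO. SLCO1B1 mRNA by TaqMan qRT-PCR, normalized to ACTB/GAPDH/POLR2A.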

[11] = read-out: sulfotransferase 2A1 (SULT2A1), SULT2A1 (gene 6822); test: LTEA_HepaRG_SULT2A1: Life Technologies and Expression Analysis (LTEA) Assay for sulfotransferase 2A1 (SULT2A1) using HepaRG (AID 2283531)
Procedure, shortened: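 Differentiated human HepaRG cells in serum-free induction medium were exposed for 48 h to eight half-log concentrations (top 100 uM, 0.5% DMSO). SULT2A1 mRNA was measured by qRT-PCR, normalized to ACTB, GAPDH and POLR2A, and fitted bidirectionally against DMSO.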

[12] = read-out: Transforming Growth Factor (TGFA), TGFA (gene 7039); test: LTEA_HepaRG_TGFA: Life Technologies and Expression Analysis (LTEA) Assay for Transforming Growth Factor (TGFA) using HepaRG (AID 2283532)
Procedure, shortened: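 Gene expression of TGFA was quantified by qRT-PCR after human HepaRG cells were treated for 48 h with test chemicals (eight concentrations, highest 100 uM, 0.5% DMSO). Activity in either direction was fitted relative to DMSO.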

[13] = read-out: Transforming Growth Factor (TGFB1), TGFB1 (gene 7040); test: LTEA_HepaRG_TGFB1: Life Technologies and Expression Analysis (LTEA) Assay for Transforming Growth Factor (TGFB1) Transporter using HepaRG (AID 2283533)
Procedure, shortened: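 Differentiated human HepaRG cells in serum-free induction medium were exposed in duplicate for 48 h to eight concentrations (top 100 uM, half-log steps, 0.5% DMSO). TGFB1 mRNA was quantified by qRT-PCR, normalized to ACTB, GAPDH, POLR2A, and fitted bidirectionally against DMSO.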

[14] = read-out: TIMP1, TIMP1 (gene 7076); test: LTEA_HepaRG_TIMP1: Life Technologies and Expression Analysis (LTEA) Assay for TIMP1 using HepaRG (AID 2283534);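 further: TaqMan qRT-PCR signal normalized to ACTB GAPDH and POLR2A housekeeping genes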
Procedure, shortened: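 Differentiated human HepaRG cells in serum-free induction medium were exposed 48 h to chemicals (8 half-log concentrations, top 100 uM, 0.5% DMSO). TIMP1 mRNA was quantified by TaqMan qRT-PCR, normalized to ACTB/GAPDH/POLR2A; bidirectional fit versus DMSO.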

[15] = read-out: Tumor necrosis factor receptor 1 (TNFRSF1A), TNFRSF1A (gene 7132); test: LTEA_HepaRG_TNFRSF1A: Life Technologies and Expression Analysis (LTEA) Assay for Tumor necrosis factor receptor 1 (TNFRSF1A) using HepaRG (AID 2283535)
Procedure, shortened: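 Differentiated human HepaRG cells were exposed in duplicate for 48 h in serum-free induction medium to eight concentrations (top 100 uM, half-log steps, 0.5% DMSO). TNFRSF1A mRNA was quantified by qRT-PCR, normalized to ACTB, GAPDH and POLR2A, then fitted bidirectionally against DMSO.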

[16] = read-out: Thyroid Hormone Responsive (THRSP), THRSP (gene 7069); test: LTEA_HepaRG_THRSP: Life Technologies and Expression Analysis (LTEA) Assay for Thyroid Hormone Responsive (THRSP) using HepaRG (AID 2283536)
Procedure, shortened: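 Cell model: human HepaRG, approx. 100,000 cells/well, 0.5% DMSO vehicle. Exposure lasts 48 h; phenobarbital 1 mM serves as induction positive control. Gene expression is measured by qRT-PCR against three endogenous control genes.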

[17] = read-out: Cellular tumor antigen p53 (Homo sapiens) (UniProt P04637); test: LTEA_HepaRG_TP53: Life Technologies and Expression Analysis (LTEA) Assay for Tumor Protein P53 (TP53) using HepaRG (AID 2283537)
Procedure, shortened: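 TP53 transcript measured by qRT-PCR, normalized to three housekeeping genes, after 48 h treatment of human HepaRG cultures with chemicals from 100 uM downward in half-log steps (0.5% DMSO vehicle, serum-free induction medium). Up- or down-regulation fitted against DMSO.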

[18] = read-out: UDP glucuronosyltransferase (UGT1A1), UGT1A1 (gene 54658); test: LTEA_HepaRG_UGT1A1: Life Technologies and Expression Analysis (LTEA) Assay for UDP glucuronosyltransferase (UGT1A1) using HepaRG (AID 2283538)
Procedure, shortened: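 UGT1A1 transcript level, measured by qRT-PCR with three housekeeping genes for normalization, after 48 h treatment of human HepaRG cells (0.5% DMSO, duplicates, up to 100 uM, half-log steps, 8 points). Curves fit both directions against DMSO baseline.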

[19] = read-out: UDP glucuronosyltransferase (UGT1A6), UGT1A6 (gene 54578); test: LTEA_HepaRG_UGT1A6: Life Technologies and Expression Analysis (LTEA) Assay for UDP glucuronosyltransferase (UGT1A6) using HepaRG (AID 2283539)
Procedure, shortened: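 Human HepaRG cells were dosed for 48 h in serum-free induction medium with 0.5% DMSO vehicle, eight-point half-log series from 100 uM, in duplicate. UGT1A6 mRNA was measured by qRT-PCR, normalized to ACTB, GAPDH, POLR2A, and fitted bidirectionally against DMSO.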

[20] = read-out: X-box binding protein 1 (XBP1), XBP1 (gene 7494); test: LTEA_HepaRG_XBP1: Life Technologies and Expression Analysis (LTEA) Assay for X-box binding protein 1 (XBP1) using HepaRG (AID 2283540)
Procedure, shortened: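 Differentiated human HepaRG cells in serum-free induction medium were exposed in duplicate for 48 h to eight half-log concentrations up to 100 uM in 0.5% DMSO. XBP1 mRNA was quantified by qRT-PCR, normalised to ACTB, GAPDH and POLR2A, with bidirectional fitting against DMSO.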

Measured: outcome

Chain of Nuclear factor erythroid 2-related factor 2 (Homo sapiens) (Q16236 whole entry, looked up): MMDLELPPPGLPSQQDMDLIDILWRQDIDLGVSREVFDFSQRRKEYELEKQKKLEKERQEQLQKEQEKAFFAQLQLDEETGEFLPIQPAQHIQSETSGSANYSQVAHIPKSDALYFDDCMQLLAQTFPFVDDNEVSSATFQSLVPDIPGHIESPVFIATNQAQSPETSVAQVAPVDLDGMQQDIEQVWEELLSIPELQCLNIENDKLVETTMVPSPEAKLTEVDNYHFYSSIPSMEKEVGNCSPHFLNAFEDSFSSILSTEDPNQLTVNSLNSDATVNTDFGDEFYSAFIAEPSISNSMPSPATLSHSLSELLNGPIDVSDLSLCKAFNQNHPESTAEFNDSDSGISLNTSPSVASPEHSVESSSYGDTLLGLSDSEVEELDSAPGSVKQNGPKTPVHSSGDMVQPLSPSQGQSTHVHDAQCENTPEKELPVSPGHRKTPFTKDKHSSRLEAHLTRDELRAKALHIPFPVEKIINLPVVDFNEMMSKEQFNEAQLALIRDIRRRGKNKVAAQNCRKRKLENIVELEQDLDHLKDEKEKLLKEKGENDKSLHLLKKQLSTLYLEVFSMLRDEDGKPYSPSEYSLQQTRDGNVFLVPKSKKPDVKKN
Chain of Signal transducer and activator of transcription 3 (Homo sapiens) (P40763 whole entry, looked up): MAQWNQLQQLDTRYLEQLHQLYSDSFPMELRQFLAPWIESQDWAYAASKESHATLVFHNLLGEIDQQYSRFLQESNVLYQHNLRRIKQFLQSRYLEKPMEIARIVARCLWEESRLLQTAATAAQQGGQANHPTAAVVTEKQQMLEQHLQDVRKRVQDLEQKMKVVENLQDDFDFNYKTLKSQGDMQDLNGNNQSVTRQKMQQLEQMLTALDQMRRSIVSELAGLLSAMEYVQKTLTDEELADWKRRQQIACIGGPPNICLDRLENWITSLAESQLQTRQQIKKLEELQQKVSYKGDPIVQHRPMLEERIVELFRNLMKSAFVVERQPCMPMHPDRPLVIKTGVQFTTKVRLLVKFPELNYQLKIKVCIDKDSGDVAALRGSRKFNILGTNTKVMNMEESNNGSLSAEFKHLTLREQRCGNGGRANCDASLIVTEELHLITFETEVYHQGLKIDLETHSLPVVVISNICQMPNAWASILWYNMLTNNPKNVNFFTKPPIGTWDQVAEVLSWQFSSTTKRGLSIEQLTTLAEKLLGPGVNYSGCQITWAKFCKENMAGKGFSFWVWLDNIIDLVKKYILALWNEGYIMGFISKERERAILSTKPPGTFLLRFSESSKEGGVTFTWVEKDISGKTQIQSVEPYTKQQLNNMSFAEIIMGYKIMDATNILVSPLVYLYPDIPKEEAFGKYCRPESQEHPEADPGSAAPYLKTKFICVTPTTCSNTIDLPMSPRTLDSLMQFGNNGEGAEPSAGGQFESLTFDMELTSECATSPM
Chain of Cellular tumor antigen p53 (Homo sapiens) (P04637 whole entry, looked up): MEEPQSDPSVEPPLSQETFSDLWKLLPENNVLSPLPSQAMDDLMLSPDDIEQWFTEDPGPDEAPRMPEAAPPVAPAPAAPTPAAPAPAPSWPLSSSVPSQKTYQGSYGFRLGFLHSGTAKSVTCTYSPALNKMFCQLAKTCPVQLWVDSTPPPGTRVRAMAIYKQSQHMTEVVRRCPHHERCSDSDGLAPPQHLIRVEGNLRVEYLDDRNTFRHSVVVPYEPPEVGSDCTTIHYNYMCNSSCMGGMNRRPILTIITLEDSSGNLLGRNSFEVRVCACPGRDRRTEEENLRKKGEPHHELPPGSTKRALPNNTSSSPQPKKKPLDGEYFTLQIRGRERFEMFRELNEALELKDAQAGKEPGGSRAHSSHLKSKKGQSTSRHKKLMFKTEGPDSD

CCC(C)=NO
inactive: [1] | [2] | [3] | [4] | [5] | [6] | [7] | [8] | [9] | [10] | [11] | [12] | [13] | [14] | [15] | [16] | [17] | [18] | [19] | [20]

Source: PubChem BioAssay (EPA / NIEHS)
